Data taken from PubChem BioAssay.

Test: blockers of RIG-like receptor reporter activation – cell-based, Sendai virus stimulus, luciferase, 10K MLSCN set, TLR/RLR signaling modifier project, primary screen (AID 602276);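 further: firefly luciferase from ISG56 promoter only with Renilla not read in this screen; 0% = Sendai virus plus DMSO and 100% = medium plus DMSO without virus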
Conditions: HEK293 RL24 IRF3 luciferase reporter, at 10 µM, stronger effect = higher value;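 active means inhibition at or above 50% at 10 µM; inactive means inhibition below 50%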

inhibition, inactive:
O=C(NCc1ccco1)c1cccc(S(=O)(=O)N2CCCCC2)c1 -13.9%
O=C(O)c1ccc(C2SCC(=O)N2Cc2ccccc2)cc1 (stereo unspecified) -6.17%
Nc1cc(N)nc(SCc2ccccc2)n1 -47.8%
O=C(NCCCN1CCN(c2cccc(Cl)c2)CC1)c1ccc(N2CCCC2=O)cc1 10.3%
COc1ccccc1-n1c(SCC(=O)NC(C)(C)C)nnc1-c1ccco1 10.4%
O=C(NCc1ccco1)c1cc2sccc2n1Cc1ccccc1 -19.7%
CC(Sc1n[nH]c(=O)[nH]c1=O)C(=O)OCc1ccccc1 (stereo unspecified) 14.4%
COc1ccc(OC)c(Nc2nc(-c3cccs3)cs2)c1 7.1%
COc1cc(NC(=O)Nc2cccc(C(C)=O)c2)cc(OC)c1OC 14%
CN1CCN(c2ccc(Cl)cc2NC(=O)c2cccc(S(=O)(=O)N(C)C)c2)CC1 6.8%
Brc1ccc2ncnc(Nc3ccc(N4CCOCC4)cc3)c2c1 16.4%
COc1ccc(Cl)cc1NC(=O)CSc1nncn1-c1cccnc1 15.1%
COc1cccc(NC(=O)c2ccccc2NS(C)(=O)=O)c1 18.7%
O=S(=O)(c1cccc2c(S(=O)(=O)N3CCCC3)cccc12)N1CCCC1 18.2%
CCN1CCN(c2nc3c(c(=O)n(C)c(=O)n3C)n2Cc2cccc3ccccc23)CC1 12.4%
Cn1c(-c2ccccc2)cnc1SCc1nc2ccccc2c(=O)[nH]1 11.1%
